Hits are enriched below; roughly 1.2% of the tested compounds scored in any of these assays.
TcdB GH inh – blocks C. difficile toxin B glycohydrolase activity; TcdB glycohydrolase enzymatic assay, plate reader; inhibition, % at 9.99 µM; actives 0.24% (n = 350,000); in the data active = inhibition above about 10%
Target sequence (P18177 whole entry, looked up): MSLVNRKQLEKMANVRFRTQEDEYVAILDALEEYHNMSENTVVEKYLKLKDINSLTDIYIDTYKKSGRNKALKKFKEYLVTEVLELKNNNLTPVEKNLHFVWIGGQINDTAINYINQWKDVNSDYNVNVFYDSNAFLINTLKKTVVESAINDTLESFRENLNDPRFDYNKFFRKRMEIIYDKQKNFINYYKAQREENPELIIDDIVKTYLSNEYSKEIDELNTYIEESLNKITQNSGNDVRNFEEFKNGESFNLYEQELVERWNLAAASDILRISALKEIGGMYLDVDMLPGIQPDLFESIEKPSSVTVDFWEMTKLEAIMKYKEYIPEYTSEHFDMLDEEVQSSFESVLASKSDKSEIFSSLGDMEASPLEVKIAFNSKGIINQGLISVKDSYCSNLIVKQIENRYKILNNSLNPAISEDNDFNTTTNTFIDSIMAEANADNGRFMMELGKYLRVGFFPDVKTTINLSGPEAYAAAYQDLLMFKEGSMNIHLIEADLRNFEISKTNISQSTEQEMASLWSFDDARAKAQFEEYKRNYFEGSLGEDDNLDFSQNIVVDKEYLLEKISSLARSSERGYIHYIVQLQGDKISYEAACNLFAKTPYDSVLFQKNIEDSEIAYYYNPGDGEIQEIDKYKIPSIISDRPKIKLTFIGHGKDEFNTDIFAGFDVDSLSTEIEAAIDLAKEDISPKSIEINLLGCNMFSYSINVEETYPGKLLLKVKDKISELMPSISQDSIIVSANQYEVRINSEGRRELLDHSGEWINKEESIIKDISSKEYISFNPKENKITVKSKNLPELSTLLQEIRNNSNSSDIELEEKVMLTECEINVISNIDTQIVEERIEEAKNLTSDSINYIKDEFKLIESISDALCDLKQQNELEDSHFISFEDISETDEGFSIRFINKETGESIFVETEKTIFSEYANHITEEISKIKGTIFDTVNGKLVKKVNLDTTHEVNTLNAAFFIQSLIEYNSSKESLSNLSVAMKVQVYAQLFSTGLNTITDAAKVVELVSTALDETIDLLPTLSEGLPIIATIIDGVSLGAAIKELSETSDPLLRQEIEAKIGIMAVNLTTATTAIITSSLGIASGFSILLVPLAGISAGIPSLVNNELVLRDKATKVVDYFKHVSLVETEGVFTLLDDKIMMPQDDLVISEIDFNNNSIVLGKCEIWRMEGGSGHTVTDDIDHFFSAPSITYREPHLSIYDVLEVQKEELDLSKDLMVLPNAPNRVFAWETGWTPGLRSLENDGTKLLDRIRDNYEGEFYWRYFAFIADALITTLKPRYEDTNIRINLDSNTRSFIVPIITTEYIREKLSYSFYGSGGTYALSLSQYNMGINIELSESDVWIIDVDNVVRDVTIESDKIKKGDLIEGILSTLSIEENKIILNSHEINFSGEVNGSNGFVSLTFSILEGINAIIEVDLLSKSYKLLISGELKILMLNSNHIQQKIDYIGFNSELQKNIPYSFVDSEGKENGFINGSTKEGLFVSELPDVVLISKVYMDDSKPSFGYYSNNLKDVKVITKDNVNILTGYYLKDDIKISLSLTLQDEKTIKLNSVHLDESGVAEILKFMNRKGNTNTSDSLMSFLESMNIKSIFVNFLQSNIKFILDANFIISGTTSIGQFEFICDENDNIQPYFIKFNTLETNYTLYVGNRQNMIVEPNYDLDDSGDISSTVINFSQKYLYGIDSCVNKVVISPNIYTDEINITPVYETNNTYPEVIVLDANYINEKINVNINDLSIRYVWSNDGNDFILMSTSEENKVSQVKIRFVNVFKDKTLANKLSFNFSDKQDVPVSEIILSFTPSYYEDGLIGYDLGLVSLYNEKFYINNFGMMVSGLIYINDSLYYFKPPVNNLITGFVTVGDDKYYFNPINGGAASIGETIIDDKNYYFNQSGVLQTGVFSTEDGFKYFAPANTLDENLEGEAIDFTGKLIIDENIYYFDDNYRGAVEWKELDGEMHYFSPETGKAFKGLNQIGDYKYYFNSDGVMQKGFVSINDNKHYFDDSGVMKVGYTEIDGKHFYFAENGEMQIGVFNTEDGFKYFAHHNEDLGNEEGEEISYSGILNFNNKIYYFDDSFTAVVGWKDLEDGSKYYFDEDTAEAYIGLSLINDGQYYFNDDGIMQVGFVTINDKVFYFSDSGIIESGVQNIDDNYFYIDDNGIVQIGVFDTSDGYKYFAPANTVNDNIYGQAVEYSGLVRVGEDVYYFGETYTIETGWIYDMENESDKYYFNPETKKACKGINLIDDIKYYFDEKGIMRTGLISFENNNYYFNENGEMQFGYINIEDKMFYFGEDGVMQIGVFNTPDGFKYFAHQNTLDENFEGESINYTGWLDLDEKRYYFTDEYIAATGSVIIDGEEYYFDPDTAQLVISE
PrP UTR inh – suppresses PrP 5' UTR mRNA reporter expression | actives 0.35% (n = 340,000) | AID 488862 | inhibition, % (concentration not given with the values) | cell-based PrP 5' UTR mRNA reporter, plate reader; in the data active = inhibition above about 52%
PfHsp40 yeast – compounds rescuing yeast from Plasmodium falciparum HSP40 toxicity; S. cerevisiae expressing PfHsp40, growth rescue, ATP luminescence; AID 504582; growth rescue, % at 12.5 µM; actives 0.68% (n = 340,000); in the data active = growth rescue above about 28%, passing the limit was not always enough;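 also: yeast W303a lacking pdr1 and pdr3 grown in galactose medium; growth measured after three days at 30 °C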
Sa RN4220 lethal – S. aureus RN4220 growth inhibition; inhibition, % (no concentration beside the values); AID 1259311; OD600, 16 h; actives 0.33% (n = 330,000); in the data active = inhibition above about 85%
Sa ugtP lethal – kills S. aureus RN4220 lacking UgtP. S. aureus RN4220 ugtP deletion, OD600 growth, 16 h. growth inhibition, % (no concentration beside the values). AID 1259309. actives 0.54% (n = 330,000); in the data active = growth inhibition above about 68%
Hits are given with their value.

How did CN(C)CCCNC(=O)C[C@H]1CC[C@@H](NC(=O)c2ccccc2F)[C@H](CO)O1 do in these assays?
TcdB GH inh: inactive

How did CCN1C(=O)CSC1=NC1C2CC3CC(C2)CC1C3 (stereo not drawn) do in these assays?
PrP UTR inh: inactive; PfHsp40 yeast: inactive; Sa RN4220 lethal: inactive; Sa ugtP lethal: 91

What do the screens show for `Cc1cccc(NC(=O)c2ccc(N3CCCCC3)c([N+](=O)[O-])c2)n1`?
PrP UTR inh: inactive; PfHsp40 yeast: inactive; Sa RN4220 lethal: inactive; Sa ugtP lethal: inactive

Results for Nc1nc(NCCOCCO)nc(N2CCCCCC2)c1[N+](=O)[O-] ?
TcdB GH inh: inactive; PrP UTR inh: inactive; PfHsp40 yeast: inactive; Sa RN4220 lethal: inactive; Sa ugtP lethal: 94

How did O=C(COC(=O)c1ccc([N+](=O)[O-])o1)NCCCc1ccccc1 do in these assays?
TcdB GH inh: inactive; PrP UTR inh: inactive; PfHsp40 yeast: 45; Sa RN4220 lethal: inactive; Sa ugtP lethal: inactive

How did CO[C@@H]1CN(C)C(=O)c2cc(NC(=O)Nc3cccc(Cl)c3)ccc2OC[C@H](C)NC[C@H]1C do in these assays?
TcdB GH inh: inactive

Results for Cc1cccc(Oc2ccc(N)cc2)c1 ?
PrP UTR inh: inactive; PfHsp40 yeast: inactive; Sa RN4220 lethal: inactive; Sa ugtP lethal: inactive

What do the screens show for `CCC(=O)Nc1ccc(NC(=S)NC(=O)Cc2ccccc2)cc1`?
PrP UTR inh: inactive; PfHsp40 yeast: inactive; Sa RN4220 lethal: inactive; Sa ugtP lethal: inactive

Results for O=C(NC(=S)Nc1ccc(Oc2ccccc2)cc1)c1ccc(Cl)cc1 ?
PrP UTR inh: inactive; PfHsp40 yeast: inactive; Sa RN4220 lethal: inactive; Sa ugtP lethal: 98

How did O=C(C[C@H]1CC[C@@H](NC(=O)CN2CCOCC2)[C@@H](CO)O1)NCCc1ccccc1 do in these assays?
TcdB GH inh: inactive

Results for CCN1/C(=C/c2cccc[n+]2C)Sc2ccc(OC)cc21 ?
TcdB GH inh: inactive; PrP UTR inh: inactive; PfHsp40 yeast: inactive

How did C[C@@H]1CN([C@H](C)CO)C(=O)Cc2cc(NC(=O)CCCCCC(=O)Nc3ccccc3N)ccc2O[C@H]1CN(C)Cc1ccc(Oc2ccccc2)cc1 do in these assays?
TcdB GH inh: inactive

What do the screens show for `C[C@@H]1CN([C@H](C)CO)C(=O)c2cc(NS(=O)(=O)c3ccc(Cl)cc3)ccc2O[C@H]1CN(C)CC1CCCCC1`?
TcdB GH inh: inactive

How did Cc1cccc(Nc2ncnc(N)c2[N+](=O)[O-])n1 do in these assays?
TcdB GH inh: inactive; PrP UTR inh: inactive; PfHsp40 yeast: inactive; Sa RN4220 lethal: inactive; Sa ugtP lethal: inactive

How did Cc1ccc2c(c1)/C(=C/c1ccccc1C)C(=O)N2 do in these assays?
TcdB GH inh: 12; PrP UTR inh: inactive; PfHsp40 yeast: inactive; Sa RN4220 lethal: inactive; Sa ugtP lethal: inactive

What do the screens show for `O=C(NC(=S)Nc1cccnc1Cl)c1ccc(Cl)cc1`?
TcdB GH inh: inactive; PrP UTR inh: inactive; PfHsp40 yeast: inactive; Sa RN4220 lethal: inactive; Sa ugtP lethal: 88

Results for COC(=O)[C@@H]1C(c2ccccc2)(c2ccccc2)[C@@]1(C)C(=O)OC ?
TcdB GH inh: inactive; PrP UTR inh: inactive; PfHsp40 yeast: inactive; Sa RN4220 lethal: inactive; Sa ugtP lethal: inactive

How did O=C(C[C@H]1CC[C@@H]2[C@H](COC[C@H](O)CN2Cc2cccc(C(F)(F)F)c2)O1)NCCc1ccncc1 do in these assays?
TcdB GH inh: inactive

Results for CN(C)C1(CN=Cc2cc(Cl)cc([N+](=O)[O-])c2O)CCCCC1 ?
TcdB GH inh: inactive; PrP UTR inh: inactive; PfHsp40 yeast: 41.6; Sa RN4220 lethal: inactive; Sa ugtP lethal: inactive

What do the screens show for `Cc1cc(C)cc(NC(=O)CSc2nc3[nH]c(=O)cc(O)c3s2)c1`?
TcdB GH inh: inactive; PrP UTR inh: inactive; PfHsp40 yeast: 37.6; Sa RN4220 lethal: inactive; Sa ugtP lethal: inactive

What do the screens show for `CC=Cc1ccc2n(c1=O)C[C@H]1[C@H](CO)[C@@H](C(=O)NCCC)N(Cc3cccnc3)[C@@H]21` (mixture of isomers)?
TcdB GH inh: inactive

How did COc1ccc(S(=O)(=O)Nc2ccc3c(c2)C(=O)N([C@H](C)CO)C[C@H](C)[C@H](CN(C)C(=O)CCC(F)(F)F)OCCCC[C@H](C)O3)cc1 do in these assays?
TcdB GH inh: inactive

What do the screens show for `COc1cc(NS(=O)(=O)c2ccc(Nc3nc(-c4ccccn4)cs3)cc2)nc(OC)n1`?
TcdB GH inh: inactive; PrP UTR inh: inactive; PfHsp40 yeast: inactive; Sa RN4220 lethal: inactive; Sa ugtP lethal: 90

How did COc1ccc(CCNC(=O)COC(=O)c2ccc([N+](=O)[O-])o2)cc1 do in these assays?
TcdB GH inh: inactive; PrP UTR inh: inactive; PfHsp40 yeast: 123; Sa RN4220 lethal: inactive; Sa ugtP lethal: inactive

What do the screens show for `CCOc1ccc2nc3cc(NCc4ccc(OC)cc4)ccc3c(N)c2c1`?
TcdB GH inh: inactive; PrP UTR inh: inactive; PfHsp40 yeast: inactive; Sa RN4220 lethal: 100.6; Sa ugtP lethal: 100.0

How did Cc1noc(C)c1S(=O)(=O)Nc1ccc2c(c1)C(=O)N([C@@H](C)CO)C[C@@H](C)[C@H](CN(C)C(=O)CCC(F)(F)F)OCCCC[C@@H](C)O2 do in these assays?
TcdB GH inh: inactive

How did CCOC(=O)N1C(=O)C2(CCCCC2)N(c2ccccc2Cl)C1=S do in these assays?
PrP UTR inh: inactive; PfHsp40 yeast: 284; Sa RN4220 lethal: inactive; Sa ugtP lethal: inactive

What do the screens show for `Nc1nc(NCCO)nc(N2CCCCCC2)c1[N+](=O)[O-]`?
TcdB GH inh: inactive; PrP UTR inh: inactive; PfHsp40 yeast: inactive; Sa RN4220 lethal: inactive; Sa ugtP lethal: inactive

Results for O=C1C(Cc2ccccc2)Nc2ncnc(N3CCc4ccccc4C3)c2N1Cc1ccc(Cl)cc1 (stereo not drawn) ?
PrP UTR inh: inactive; PfHsp40 yeast: 38

Results for CN(C)S(=O)(=O)c1ccc2c(c1)nc(CCC(=O)NCc1ccc(Cl)cc1)n2C ?
TcdB GH inh: inactive; PrP UTR inh: inactive; PfHsp40 yeast: 45; Sa RN4220 lethal: inactive; Sa ugtP lethal: inactive

What do the screens show for `Nc1ccc(C(=O)OCC(=O)N2CCOCC2)cc1[N+](=O)[O-]`?
TcdB GH inh: inactive; PrP UTR inh: inactive; PfHsp40 yeast: 47; Sa RN4220 lethal: inactive; Sa ugtP lethal: inactive

How did Cc1ccc(/C=C2\SC(N3CCCC3)=NC2=O)cc1 do in these assays?
TcdB GH inh: inactive; Sa RN4220 lethal: inactive; Sa ugtP lethal: inactive

What do the screens show for `CO[C@H]1CN(C)C(=O)c2ccc(NC(=O)C3CCOCC3)cc2OC[C@H](C)N(C(C)=O)C[C@H]1C`?
TcdB GH inh: inactive

What do the screens show for `Oc1ccccc1N=Cc1c(O)ccc2oc3c(c12)CCCC3`?
TcdB GH inh: inactive; PrP UTR inh: inactive; PfHsp40 yeast: 190

Results for O=C(Nc1ccncc1)c1ccc(-c2ccccc2)cc1 ?
TcdB GH inh: 11; PrP UTR inh: inactive; PfHsp40 yeast: inactive; Sa RN4220 lethal: inactive; Sa ugtP lethal: inactive

Results for COc1cccc(Oc2cncnc2-c2ccc(OC)cc2O)c1 ?
PrP UTR inh: inactive; PfHsp40 yeast: 56.4; Sa RN4220 lethal: inactive; Sa ugtP lethal: inactive

How did Oc1ccc(-c2cccc(-c3ccc(O)cc3)n2)cc1 do in these assays?
PrP UTR inh: inactive; PfHsp40 yeast: inactive; Sa RN4220 lethal: 98; Sa ugtP lethal: 99

Results for O=C(Cc1ccccc1)Nc1ccc(NC(=S)NC(=O)c2ccccc2)cc1 ?
TcdB GH inh: inactive; PrP UTR inh: inactive; PfHsp40 yeast: inactive; Sa RN4220 lethal: inactive; Sa ugtP lethal: 84

How did O=C(CSc1ccccc1)NC(=O)NCc1ccccc1 do in these assays?
TcdB GH inh: inactive; PrP UTR inh: inactive; PfHsp40 yeast: 84; Sa RN4220 lethal: inactive; Sa ugtP lethal: inactive

What do the screens show for `O=C(c1ccccc1)N1C[C@H]2[C@@H](c3ccccc31)[C@H](CO)N2S(=O)(=O)c1ccccc1`?
TcdB GH inh: inactive

High-throughput results from PubChem BioAssay.
